A selection: hits, their analogues and other compounds. The true share with any hit is near 3.9%.
ALR inh = blocks human ALR sulfhydryl oxidase activity; purified ALR, DTT oxidation, H2O2 HRP-luminol luminescence; 290,000 compounds, 3.8% hits; P55789; inhibition, % (concentration not given with the values);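 active means mean replicate inhibition above about 79%, with every replicate also reaching it, limit read from the data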
Target sequence (P55789 whole entry, looked up): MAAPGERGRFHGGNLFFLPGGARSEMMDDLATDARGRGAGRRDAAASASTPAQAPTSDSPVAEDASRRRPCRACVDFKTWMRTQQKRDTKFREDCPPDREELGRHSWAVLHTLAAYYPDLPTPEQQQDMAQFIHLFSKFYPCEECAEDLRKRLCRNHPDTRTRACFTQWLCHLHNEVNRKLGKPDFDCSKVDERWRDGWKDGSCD
NTR1 ag = activates human neurotensin receptor 1; AID 493036; NTR1-U2OS beta-arrestin-GFP spot imaging, agonist mode; P30989; 330,000 compounds, 0.17% hits; activation, % at 20 µM;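 active means activation at or above 40% of the spot to cytoplasm intensity ratio, with at least 20 cells analyzed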;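 further: 0% = DMSO without peptide and 100% = 100 nM NTR1 peptide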
Target sequence (P30989 whole entry, looked up): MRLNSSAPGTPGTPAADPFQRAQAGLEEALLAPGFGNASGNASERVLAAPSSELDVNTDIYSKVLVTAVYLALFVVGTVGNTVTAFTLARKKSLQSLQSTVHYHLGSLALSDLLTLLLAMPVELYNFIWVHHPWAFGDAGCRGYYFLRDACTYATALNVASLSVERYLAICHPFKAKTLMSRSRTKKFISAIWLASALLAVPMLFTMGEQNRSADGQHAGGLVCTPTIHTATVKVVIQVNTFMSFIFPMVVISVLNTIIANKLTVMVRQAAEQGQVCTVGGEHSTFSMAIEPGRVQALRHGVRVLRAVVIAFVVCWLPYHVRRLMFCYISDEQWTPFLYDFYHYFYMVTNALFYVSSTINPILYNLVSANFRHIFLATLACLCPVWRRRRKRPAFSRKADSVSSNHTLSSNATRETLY
Cardio protect = protects H9c2 cardiomyocytes from peroxide injury | H2O2 injury protection, ATPLite, 2 h | protection from H2O2 cell death, % at 20 µM | 360,000 compounds, 0.63% hits;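 active means compounds giving at least 50% protection of heart cells from peroxide-induced death in the single-dose screen, raw or plate-pattern-corrected value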;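 further: 0% = DMSO wells with peroxide and 100% = DMSO wells without peroxide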
UBC9 SUMO inh = inhibitors of human SUMOylation (UBC9). inhibition, % at 35 µM. P63279. HTRF SUMOylation assay, SAE1/SAE2 + UBC9, in vitro. 290,000 compounds, 0.36% hits. AID 2006; in the data active means inhibition above about 50%, passing the limit was not always enough
Starred values were filed as active, the others as inactive; x = no result given.

SMILES	ALR inh	NTR1 ag	Cardio protect	UBC9 SUMO inh
O=C1OCCN1C(=O)[C@H]1[C@H](c2ccc([N+](=O)[O-])cc2)C(c2ccc(F)cc2)=NN1c1ccccc1	x	2.9	33.7	x
CCC(c1nnnn1Cc1ccccc1)N1CCN(c2ccc(OC)cc2)CC1 (stereo not given)	96.1*	0.4	-12.4	4.0
O=C(C#Cc1ccccc1)Nc1cccc(F)c1	97.3*	2.6	-9.4	-9.9
CCCOc1ccc2c(c1)C(=NN=C(N)N)c1cc(OCCC)ccc1-2	-5.4	79.8*	-20.3	-62.4
CC(C)=CCC[C@H](C)CC1Cc2[nH]c(=S)[nH]c(=O)c2C(c2ccc(F)cc2)O1 (stereo not given in full)	x	x	5.8	x
CC(=O)c1ccc(C(=O)N2CCCC(CNC(=O)c3ccccc3Cl)C2)cc1 (stereo not given)	-2.6	2.8	1.5	9.9
NS(=O)(=O)c1ccc(CCNC(=O)c2ccc(C(=O)c3ccccc3)cc2)cc1	1.8	1.7	-0.8	15.2
C[n+]1c2n(c3ccccc31)N=C(c1ccc(Br)cc1)CS2	98.7*	-2.7	-12.3	4.9
O=C(/C=C/[C@H]1O[C@@H](n2ccc(=O)[nH]c2=O)[C@H](O)[C@@H]1O)NCCN1CCOCC1	x	x	-1.7	x
Cc1ccc(Cn2c(CCNc3nc(-c4ccc(Cl)c([N+](=O)[O-])c4)cs3)nc3cc(C(=O)NCCCO)ccc32)cc1	x	1.0	69.7*	x
CCC(c1nnnn1C1CCCC1)N1CCN(c2cccc(OC)c2)CC1 (stereo not given)	98.0*	1.3	-2.2	18.1
CC(=O)Nc1ccc(SC(C)C(=O)NC(N)=O)cc1 (stereo not given)	99.2*	1.6	-5.1	11.7
CN1CCN(Cc2nc3c(c(=O)n(C)c(=O)n3C)n2CCCc2ccccc2)CC1	x	1.0	-6.1	13.2
CC(=O)OCCn1c2nc(=O)[nH]c(=O)c-2nc2cc(C)c(C)cc21	-68.1	0.0	4.8	59.9*
O=C(c1cccc2ccccc12)N1CCN=C1SCc1ccc([N+](=O)[O-])cc1	98.5*	4.5	6.1	19.7
Cc1ccc(CSC2=NCCN2C(=O)c2ccc([N+](=O)[O-])cc2)cc1	-10.5	0.0	0.6	22.4
O=C1c2ccccc2NC(c2ccc(-c3ccc(F)cc3)o2)N1O (stereo not given)	48.5	3.1	3.0	x
Cc1nc(C)c(-c2csc(Nc3cccnc3)n2)s1	89.4*	1.8	-1.0	25.7
Cc1ccc(C(=O)N2CCN=C2SCc2ccc([N+](=O)[O-])cc2)cc1	98.7*	-0.5	-7.7	6.4
O=C(CSc1nc2ccccc2n1CCc1ccccc1)c1ccc(O)c(O)c1	x	x	34.1	64.6*
CC1(c2ccccc2Cl)NC(=O)N(CC(=O)N2CCc3ccccc32)C1=O (stereo not given)	-5.8	-0.9	-1.7	x
COc1ccc(N2CCN(C(=O)c3c(Cl)cnn3C)CC2)cc1	98.8*	0.5	0.4	9.4
Nc1nc(N2CCN(c3ccc(Cl)cc3)CC2)n[nH]1	98.1*	-1.0	-1.8	16.3
O=C(Nc1cc(S(=O)(=O)Nc2ccccc2Cl)ccc1O)c1sc2cc(Cl)ccc2c1Cl	-5.3	-0.6	-25.4	27.0
O=C(Cc1ccc(Cl)cc1)N1CCN(c2ccccc2)CC1	87.8*	-0.2	1.1	5.7
SMILES	ALR inh	NTR1 ag	Cardio protect	UBC9 SUMO inh
COc1ccc(Nc2ncc(C(=O)O)c3ccccc23)cc1	-25.4	-0.6	1.8	-0.2
O=[N+]([O-])c1cc2c(cc1/C=N/n1c(-c3ccccc3)n[nH]c1=S)OCO2	87.1*	-0.1	4.0	0.2
Cc1ccc(NC(=O)Nc2nnc(Cc3ccc([N+](=O)[O-])cc3)s2)cc1C	0.9	8.8	-12.1	21.5
O=C(Cc1ccccc1)N/N=C/c1cccs1	-3.6	-1.4	2.1	13.2
COc1cc(/C=C/C(=O)OCC(=O)NCc2cccs2)ccc1OC(F)F	-1.0	-1.7	1.6	-6.7
CCCCC(=O)N=c1sc2cc(S(C)(=O)=O)ccc2n1C	-9.0	-0.6	0.4	-5.2
O=c1[nH]n2c(=O)c3c([nH]c2c1N=Nc1cccc(C(F)(F)F)c1)CCCC3	96.6*	11.4	5.5	-23.4
O=C(CCC(=O)N1CCN(c2cccc(Cl)c2)CC1)N1CCN(c2ccccc2)CC1	98.5*	2.8	1.4	-6.9
Clc1ccc2c(N/N=C/c3ccccc3Br)ccnc2c1	-1.4	12.8	-15.4	-16.4
Cc1ccc(C)c(S(=O)(=O)Nc2ccc(O)c(C(=O)O)c2)c1	42.8	-0.4	2.6	23.8
c1c2c(cc3sc(N4CCOCC4)nc13)OCO2	97.3*	3.2	-5.1	6.5
Oc1c(Br)cc(Br)cc1C=Nc1cccc2ncccc12	-7.2	0.1	64.2*	x
CC(=O)Oc1cc(C(=O)OCC(=O)NC23CC4CC(CC(C4)C2)C3)cc(OC(C)=O)c1OC(C)=O	x	x	83.8*	x
CC(CSc1nc2ccccc2s1)Cn1c(N2CCCC2)nc2c1c(=O)[nH]c(=O)n2C (stereo not given)	98.5*	7.0	-2.3	-11.1
O=C(COC(=O)c1ccc(O)cc1)NCc1ccc2c(c1)OCO2	-2.8	-0.4	11.5	1.0
CN(C)c1ccc(NC(=O)CSCc2nc3c(nnn3Cc3ccc(F)cc3)c(=O)[nH]2)cc1	x	1.0	1.7	8.6
Cc1ccccc1OCC(=O)OCC(=O)NC12CC3CC(CC(C3)C1)C2	x	x	-1.5	x
CC(C)Oc1ccc(CNC(=O)CC(c2ccccc2)c2cc(Cl)ccc2O)cc1 (stereo not given)	-8.5	51.2*	-18.9	-41.7
O=C(CSc1ncnc2ccccc12)c1ccc2c(c1)OCCO2	98.9*	12.3	-19.8	0.7
Cc1ccc(S(=O)(=O)C(C#N)c2nc3ccccc3nc2N2CCCCC2)cc1 (stereo not given)	x	x	x	82.6*
O=S(c1ccc2ccccc2c1)c1cnns1 (stereo not given)	98.7*	4.3	-19.7	14.0
CCOC(=O)Cc1n[nH]c(=O)c2ccccc12	-10.7	0.1	69.3*	-2.5
O=C(O)Cc1c[nH]c2ccccc12	-9.5	0.0	-4.6	x
Clc1ccc2c(NNc3ccccc3Cl)ccnc2c1	-0.2	3.7	-6.2	2.7
Cc1ccc(N(CC2=NCCN2)c2cccc(O)c2)cc1	98.3*	-0.9	12.0	17.7
SMILES	ALR inh	NTR1 ag	Cardio protect	UBC9 SUMO inh
CC(C)Cc1c(O)nc(SCC(=O)Nc2ccc3c(c2)CCC3)[nH]c1=O	98.7*	-1.0	-2.0	-6.7
Cc1ccc(Nc2nc(/N=C/N(C)C)n[nH]2)cc1C	97.6*	-0.3	2.6	4.8
Cn1c(CNS(=O)(=O)c2ccc(Br)cc2)n[nH]c1=S	90.8*	0.8	1.8	7.7
N/C(=N\N=C\c1ccc(O)cc1)c1nonc1N	98.9*	-0.5	-6.3	-7.4
COC(=O)C(Cc1ccc(O)cc1)NC(=O)CCNC(=O)c1ccco1 (stereo not given)	7.1	0.3	-2.4	7.7
COc1cc(NC(=O)CSc2nnnn2-c2ccccc2)cc(OC)c1OC	0.3	0.6	-3.1	-11.3
Nc1c(/C=C2/C=CC(=O)C(O)=C2)c(=O)nc2sc(CC(=O)N3CCCCC3)nn12	99.2*	0.2	-1.2	25.1
O=C(O)c1cc(-c2ccccc2)c(N2CCOCC2)s1	99.0*	-1.3	17.3	-9.9
COc1ccc(CCn2c(C)nc3ccccc3c2=O)cc1OC	3.2	-1.0	9.1	-6.8
